Data: PubChem BioAssay AID1159580 (chemical genetic matrix, 2015)
Screen size: about 5,500 compounds; about 2,000 (36%) were called active. About 18% were inconclusive and are not listed. Rule as the data show it: active = normalized growth mostly below about 0.91 (no sharp cut-off); inconclusive = no clear call, values can overlap the other calls; inactive = mostly above about 0.92. This is one part of the list.

Assay: chemical genetic growth profiling, strain panel (AID 1159580);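 also: tested at 20 µM; growth read once vehicle control cultures reached saturation at 30 °C; 1 = growth at the plate median or of vehicle wells; lower values mean less growth of the strain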
Details: S. cerevisiae deletion strains, growth OD

Measured: normalized growth

CC(=O)O[C@H]1CC2CCC3C(CC[C@@]4(C)C3C[C@H]([N+]3(C)CCCCC3)[C@@H]4OC(C)=O)[C@@]2(C)C[C@@H]1[N+]1(C)CCCCC1 (stereo not given in full)
inactive: locus YAL021C, strain ccr4, stronger effect = lower value 1.02 | locus YAL026C, strain drs2, stronger effect = lower value 1.02 | locus YAL030W, strain snc1, stronger effect = lower value 1.02 | locus YBL061C, strain skt5, stronger effect = lower value 1.01 | locus YBR009C, strain hhf1, stronger effect = lower value 1.03 | locus YBR023C, strain chs3, stronger effect = lower value 1.03 | locus YBR171W, strain sec66, stronger effect = lower value 1.04 | locus YBR231C, strain swc5, stronger effect = lower value 1.02 | locus YBR279W, strain paf1, stronger effect = lower value 1.01 | locus YCL011C, strain gbp2, stronger effect = lower value 1.02 | locus YCL016C, strain dcc1, stronger effect = lower value 1.02 | locus YCL061C, strain MRC1, stronger effect = lower value 1.02 | locus YCL069W, strain vba3, stronger effect = lower value 1.01 | locus YCR088W, strain abp1, stronger effect = lower value 1.01 | locus YDL005C, strain med2, stronger effect = lower value 1.02 | locus YDL040C, strain nat1, stronger effect = lower value 1.02 | locus YDR001C, strain nth1, stronger effect = lower value 1.01 | locus YDR069C, strain doa4, stronger effect = lower value 1.02 | locus YDR137W, strain rgp1, stronger effect = lower value 1.04 | locus YDR159W, strain sac3, stronger effect = lower value 1.04 | locus YDR195W, strain ref2 0.978 | locus YDR297W, strain sur2, stronger effect = lower value 1.01 | locus YDR334W, strain swr1, stronger effect = lower value 1.01 | locus YDR335W, strain msn5, stronger effect = lower value 1.02 | locus YDR392W, strain spt3, stronger effect = lower value 0.943 | locus YEL003W, strain gim4, stronger effect = lower value 1.02 | locus YEL037C, strain rad23, stronger effect = lower value 1.02 | locus YEL061C, strain CIN8 (second series), stronger effect = lower value 1.02 | locus YER015W, strain faa2, stronger effect = lower value 1.01 | locus YER016W, strain bim1, stronger effect = lower value 1.02 | locus YER111C, strain swi4, stronger effect = lower value 1.01 | locus YER155C, strain BEM2 (second series), stronger effect = lower value 1.03 | locus YFR010W, strain ubp6, stronger effect = lower value 1.01 | locus YGL167C, strain pmr1, stronger effect = lower value 1.02 | locus YGL173C, strain kem1, stronger effect = lower value 1.03 | locus YGL227W, strain vid30, stronger effect = lower value 1.01 | locus YGL240W, strain doc1, stronger effect = lower value 1.02 | locus YGL253W, strain hxk2, stronger effect = lower value 1.02 | locus YHR013C, strain ard1, stronger effect = lower value 1.01 | locus YHR027C, strain rpn1, stronger effect = lower value 1.01 | locus YHR030C, strain SLT2, stronger effect = lower value 1.04 | locus YHR079C, strain IRE1, stronger effect = lower value 1.03 | locus YHR142W, strain chs7, stronger effect = lower value 1.02 | locus YJL092W, strain hpr5, stronger effect = lower value 1.01 | locus YJL095W, strain BCK1 (second series), stronger effect = lower value 1.02 | locus YJL095W, strain BCK1, stronger effect = lower value 1.02 | locus YJL115W, strain asf1, stronger effect = lower value 1.03 | locus YJL129C, strain trk1, stronger effect = lower value 1.02 | locus YJL154C, strain vps35, stronger effect = lower value 1.01 | locus YJL164C, strain tpk1, stronger effect = lower value 1.01 | locus YJL166W, strain qcr8, stronger effect = lower value 1.02 | locus YJL187C, strain SWE1, stronger effect = lower value 1.02 | locus YJR066W, strain TOR1, stronger effect = lower value 0.979 | locus YKL160W, strain elf1, stronger effect = lower value 1.02 | locus YKR026C, strain gcn3, stronger effect = lower value 1 | locus YKR091W, strain srl3, stronger effect = lower value 1.02 | locus YLL001W, strain dnm1, stronger effect = lower value 1.02 | locus YLL026W, stronger effect = lower value 1.03 | locus YLL041C, strain sdh2, stronger effect = lower value 1.02 | locus YLR027C, strain aat2, stronger effect = lower value 1.02 | locus YLR113W, strain HOG1, stronger effect = lower value 0.988 | locus YLR221C, strain rsa3, stronger effect = lower value 1.01 | locus YLR258W, strain gsy2, stronger effect = lower value 1.02 | locus YLR262C, strain YPT6 (second series), stronger effect = lower value 1.04 | locus YLR320W, strain mms22, stronger effect = lower value 1.01 | locus YLR342W, strain FKS1, stronger effect = lower value 1.03 | locus YLR357W, strain rsc2, stronger effect = lower value 0.991 | locus YLR370C, strain arc18, stronger effect = lower value 1.03 | locus YLR384C, strain iki3, stronger effect = lower value 1.01 | locus YML120C, strain ndi1, stronger effect = lower value 1.01 | locus YMR058W, strain fet3, stronger effect = lower value 1.02 | locus YMR125W, strain sto1, stronger effect = lower value 1.02 | locus YMR129W, stronger effect = lower value 1.02 | locus YMR205C, strain PFK2, stronger effect = lower value 1.02 | locus YMR231W, strain pep5, stronger effect = lower value 1.01 | locus YNL071W, strain lat1, stronger effect = lower value 1.01 | locus YNL183C, strain NPR1, stronger effect = lower value 0.974 | locus YNL209W, strain ssb2, stronger effect = lower value 1.01 | locus YNL248C, strain rpa49, stronger effect = lower value 0.988 | locus YNL322C, strain KRE1 (second series), stronger effect = lower value 1.02 | locus YNR049C, strain mso1, stronger effect = lower value 1.01 | locus YOR001W, strain rrp6, stronger effect = lower value 1.03 | locus YOR070C, strain gyp1, stronger effect = lower value 1.02 | locus YOR080W, strain dia2, stronger effect = lower value 1.03 | locus YOR083W, strain WHI5, stronger effect = lower value 1.02 | locus YOR106W, strain vam3, stronger effect = lower value 1.02 | locus YOR231W, strain MKK1, stronger effect = lower value 1.03 | locus YOR265W, strain rbl2, stronger effect = lower value 1.02 | locus YOR270C, strain vph1, stronger effect = lower value 1.05 | locus YOR290C, strain snf2, stronger effect = lower value 1.02 | locus YPL051W, strain arl3, stronger effect = lower value 1.02 | locus YPL078C, strain atp4, stronger effect = lower value 1.01 | locus YPL106C, strain sse1, stronger effect = lower value 1 | locus YPL240C, strain hsp82, stronger effect = lower value 1.02 | locus YPL256C, strain CLN2, stronger effect = lower value 1.04
